Assay results reported in PubChem BioAssay AID652053 (Broad Institute, 2013).
Screen size: about 1,300 compounds; about 930 (72%) were called active.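 The calls were made as follows: active = fitted curve reaches 40% activation signal increase at or below the top valid tested concentration in every replicate test; inconclusive = replicate tests disagree in their calls; inactive = all replicate tests inactive, including effects opposite the expected signal rise.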 So high a share suggests a set chosen from earlier hits. Only a sample is shown. Measured potencies and affinities stand elsewhere.

assay: suppression of miR-122 activity, Renilla luciferase sensor – cell-based, Huh7 psiCHECK-miR122, cherry-pick, dose response (AID 652053); conditions: Huh7 psiCHECK-miR122 Renilla luciferase reporter, 48 h; series mostly up to 35 µM

outcome, inactive:
C[C@@H]1CN([C@@H](C)CO)C(=O)Cc2cc(NC(=O)Nc3cccc4ccccc34)ccc2O[C@H]1CN(C)C(=O)NC1CCCCC1
COc1ccc(/C=N/NC(=O)COc2ccccc2-c2ccccc2)cc1
Cc1ccc(OCC(=O)Nc2cccc3c2CCCC3)cc1C
CCOc1ccc(N2C(=O)Nc3ccccc3C2(O)C(=O)NCc2ccc3c(c2)OCO3)cc1 (stereo not given)
Cc1cc(Cl)c(S(=O)(=O)N2CCCCCC2)cc1OCC(=O)NC1CCCCC1
c1ccc(CSc2nnc(-c3cccnc3)o2)cc1
C=CC(C)n1c(Br)nc2c1c(=O)[nH]c(=O)n2C (stereo not given)
CS(=O)(=O)N(CC(=O)Nc1cccc(F)c1)c1cccc([N+](=O)[O-])c1
Cc1c(-c2ccccc2)cn2c1-c1ccc(C)n1CC2
O=C(CN1CCOCC1)Nc1cc(Cl)ccc1Cl
CCn1c(CCNC(=O)c2ccc(OC)cc2)nnc1SCC(=O)Nc1ccccc1F
COc1cc(OC)c(-c2nc3cnccc3n2C)cc1OC
CCOC(=O)c1[nH]c2c(c1C)C(=O)CC(c1ccco1)C2 (stereo not given)
COC(=O)c1[nH]c2c(c1C)C(=O)CC(c1ccccc1)C2 (stereo not given)
CCC(=O)N1[C@H](CO)[C@H](c2ccccc2)[C@@H]1CN(CC)C(=O)c1cccc(F)c1
Cc1ccc(NCc2nnc(SCC(=O)Nc3ccccc3)n2CC2CCCO2)c(C)c1 (stereo not given)
CC1CCN(C(=S)c2ccc(O)cc2)CC1
CC1CCN(S(=O)(=O)c2ccc(NC(=O)Cc3cccs3)cc2)CC1
COCC(=O)Nc1ccc2c(c1)[C@@H]1C[C@H](CC(=O)NCc3ccccc3)O[C@H](CO)[C@@H]1O2
O=C(C[C@@H]1C[C@H]2c3cc(NS(=O)(=O)c4ccc(F)cc4)ccc3O[C@H]2[C@H](CO)O1)NCc1ccc(Oc2ccccc2)cc1
COc1ccc(NC(=O)Nc2ccc3c(c2)CC(=O)N([C@@H](C)CO)C[C@@H](C)[C@H](CN(C)C(=O)NC(C)C)O3)cc1
C[C@@H]1CN([C@@H](C)CO)C(=O)c2cc(N(C)C)ccc2O[C@@H]1CN(C)C(=O)Nc1ccc(F)cc1
COc1ccc(NC(=O)Nc2ccc3c(c2)CC(=O)N([C@@H](C)CO)C[C@@H](C)[C@@H](CN(C)C(=O)NC(C)C)O3)cc1
CC(=O)c1cccc(OCC(=O)Nc2ccccc2N2CCOCC2)c1
COCCCn1c(=O)/c(=C\c2ccccc2OC(F)F)s/c1=C(/C#N)C(N)=O
Cc1cc(C)c(C)c(S(=O)(=O)Nc2ccc(OCC(=O)O)cc2)c1C
Cc1cc(O)c(C(C)C)cc1N=Nc1ccccc1C(=O)O
Cc1ccc(C)c(S(=O)(=O)Nc2ccc(O)c3ccccc23)c1
Cc1ccc(C(=O)Oc2ccc(C(=S)N3CCOCC3)cc2)cc1
C=CCn1cc(C(=O)N2CCc3ccccc3C2)c(=O)c2cc(S(=O)(=O)N(CC)CC)ccc21
CC(=O)c1cccc(NC(=O)C(C)N2CCc3ccccc3C2)c1 (stereo not given)
Cc1ccc(CN2C(=O)C(C)(C)Oc3ccc(C(=O)N4CCCCC4)cc32)cc1
CCc1cccc(NC(=O)Cc2cn(C)c3ccccc23)c1
CCc1ccc(NC(=O)CN2CCc3ccccc3C2)cc1
Cc1noc(C)c1NC(=O)Nc1ccc2c(c1)CC(=O)N([C@@H](C)CO)C[C@H](C)[C@@H](CN(C)Cc1ccc(Cl)c(Cl)c1)O2
